Screening data: PubChem, National Center for Advancing Translational Sciences (NCATS)
TRPML1 ag = activates the human TRPML1 channel; TRPML1-expressing cells, Ca2+ dye fluorescence, FDSS; activation, % (concentration not given with the values); 410,000 compounds, 0.12% hits; AID 624414; in the data active = activation above about 50%; note: 0% is about no effect
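Agonist activity was taken from a 110 s kinetic Ca2+ dye read on the FDSS after pinning compounds onto TRPML1-DL cells. The cells were seeded at 1,500/well with Tet inducer, incubated about 16 h, then dye-loaded at room temperature.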
DRD3 agonist = activates the human D3 dopamine receptor; D3R DiscoveRx beta-arrestin cells, luminescence, 90 min; AID 652048; 410,000 compounds, 0.58% hits; max activation, %; in the data active = max activation above about 30%; note: 0% is about no effect
Target sequence (P35462 whole entry, looked up): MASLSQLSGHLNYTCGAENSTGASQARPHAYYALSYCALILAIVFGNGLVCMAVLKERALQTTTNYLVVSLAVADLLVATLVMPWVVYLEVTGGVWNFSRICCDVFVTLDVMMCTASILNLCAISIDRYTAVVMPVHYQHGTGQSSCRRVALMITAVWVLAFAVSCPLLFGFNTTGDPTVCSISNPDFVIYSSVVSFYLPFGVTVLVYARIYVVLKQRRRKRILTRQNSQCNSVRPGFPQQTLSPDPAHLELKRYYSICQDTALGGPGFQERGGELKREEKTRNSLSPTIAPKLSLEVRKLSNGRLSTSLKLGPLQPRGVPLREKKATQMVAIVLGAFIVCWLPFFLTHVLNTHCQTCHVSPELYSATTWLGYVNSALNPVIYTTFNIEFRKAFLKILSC
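Agonist mode: compounds and dopamine controls were applied to plated cells for 90 min at 37 degrees C after an overnight attachment at 1500 cells/well. Luminescent read-out followed 30 - 60 minutes at room temperature with DiscoveRx detection reagent.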
TRPML1 blocker = blocks the human TRPML1 channel. 390,000 compounds, 0.02% hits. AID 624415. TRPML1-inducible cells, Ca2+ dye fluorescence, FDSS; active compounds read low; inhibition of EC80 agonist-evoked calcium signal. activity change, negative = inhibition, % (test concentration not listed); in the data active = activity change below about -50%;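 note: stimulus is agonist 54-4 at its EC80 concentration; % is set by controls: 0 for no effect and ±100 for the full control effect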
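Tet-induced TRPML1-DL cells loaded with Ca8 no-wash calcium dye were read kinetically on FDSS. Compound addition was followed by EC80 agonist 54-4 (4 uM final); inhibition was read over 110 s.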
D3 antag = antagonists of human D3 dopamine receptor; P35462; D3R cells, DiscoveRx beta-arrestin luminescence, antagonist mode; active compounds read low; max response, negative = inhibition, %; 360,000 compounds, 2.5% hits; AID 652054; in the data active = max response below about -50%; note: % is set by controls: 0 for no effect and ±100 for the full control effect
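Cells plated overnight at 1500 cells/well, then exposed to library compounds with dopamine controls for 90 minutes at 37 degrees C. DiscoveRx reagent added for 30–60 minutes at room temperature; luminescence read, quantitative HTS format.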
An asterisk follows results filed as active. Compounds with a hit are over-represented: about 2.9% of the library has one in this group of screens.

Results for Cc1nn(-c2ccccc2)c2sc(C(=O)n3cccn3)cc12 ?
TRPML1 ag: 0; DRD3 agonist: -11; TRPML1 blocker: 0; D3 antag: inconclusive

How did CCN(C#N)c1nc(NC(C)C)nc(NC(C)C)n1 do in these assays?
TRPML1 ag: 2; DRD3 agonist: 32*; TRPML1 blocker: -14; D3 antag: 15

How did CCOC(=O)CN(C(=O)CSc1nnc(CNc2ccc(F)cc2)n1C)c1ccccc1 do in these assays?
TRPML1 ag: 2; DRD3 agonist: -6; TRPML1 blocker: -2; D3 antag: -24

What do the screens show for `CCN(CC)C(=O)C1CCCN(Cc2sccc2C)C1` (configuration not stated)?
TRPML1 ag: -1; DRD3 agonist: -20; TRPML1 blocker: -10; D3 antag: -63*

What do the screens show for `Cc1sc2ncnc(N3CCN(CCOc4ccc(Cl)cc4)CC3)c2c1C`?
TRPML1 ag: 4; DRD3 agonist: 39*; TRPML1 blocker: 25; D3 antag: -27

Results for Cc1ccc(COc2ccc(Br)cc2/C=N/O)cc1 ?
TRPML1 ag: 0; DRD3 agonist: -5; TRPML1 blocker: -14; D3 antag: -94*

How did COc1cccc(C(NC(C)=O)c2nc(-c3ccncc3)cs2)c1 (configuration not stated) do in these assays?
TRPML1 ag: 0; DRD3 agonist: -2; D3 antag: 0

How did Cc1cccc(NC(=O)Cc2nc(-c3c[nH]c(C(=O)N4CCCC4)c3)cs2)c1 do in these assays?
TRPML1 ag: 4; DRD3 agonist: 52*; TRPML1 blocker: 9; D3 antag: 46

What do the screens show for `O=C(C1CCCN(Cc2ccccc2)C1)N1CCCCC1` (configuration not stated)?
TRPML1 ag: -1; DRD3 agonist: -3; TRPML1 blocker: 5; D3 antag: 52

Results for CCCN1C2CCCC1CC(NC(=O)c1ccccc1OC)C2 (configuration not stated) ?
TRPML1 ag: 0; DRD3 agonist: -24; TRPML1 blocker: -3; D3 antag: -23

How did COc1ccc(N2CCN(CC(O)COC(c3ccccc3)c3ccccc3)CC2)cc1 (configuration not stated) do in these assays?
TRPML1 ag: 3; DRD3 agonist: -8; TRPML1 blocker: 7; D3 antag: -26

Results for O=C(c1ccco1)N1CCN(C(=O)c2ccco2)CC1 ?
TRPML1 ag: 0; DRD3 agonist: -5; D3 antag: -28

Results for CN1CCN(C(c2ccc(Br)cc2)c2cc(Cl)c3cccnc3c2O)CC1 (configuration not stated) ?
TRPML1 ag: 0; DRD3 agonist: -9; TRPML1 blocker: 13; D3 antag: -76*

How did COc1ccc(OC)c2c1C(=O)C(Cl)=C(Cl)C2=O do in these assays?
TRPML1 ag: 5; DRD3 agonist: -23; TRPML1 blocker: -10; D3 antag: -126*

How did COc1ccc(OC)c2c(/C=C/c3c(C)[nH]c4ccccc34)ccnc12 do in these assays?
TRPML1 ag: 1

What do the screens show for `C=CCn1c(SCC#N)nc2cc(Cl)ccc2c1=O`?
TRPML1 ag: -1

How did CCC(=O)N1CCc2cc(Br)cc(S(=O)(=O)NCCc3ccc(C)cc3)c21 do in these assays?
TRPML1 ag: 5; DRD3 agonist: -27; TRPML1 blocker: 5

Results for O=C(NCCCN1CCN(CCCNC(=O)c2ccccc2F)CC1)c1ccccc1F ?
TRPML1 ag: -1; DRD3 agonist: -2; TRPML1 blocker: 1; D3 antag: -51*

How did O=S(=O)(c1ccc2ncsc2c1)N1CCN(c2nc(-c3cccs3)nc3ccccc23)CC1 do in these assays?
TRPML1 ag: 0

Results for COC(=O)C[C@H]1c2ccccc2S(=O)(=O)N1c1ccc(N(C)C)cc1 ?
TRPML1 ag: -1

Results for CCCN1CNc2c(c(=O)[nH]c(=S)n2CCc2cc(C)ccc2C)C1 ?
TRPML1 ag: 0

How did O=C(NCc1ccccc1)c1cccc(COc2cc(Cl)ccc2Cl)c1 do in these assays?
TRPML1 ag: 0; DRD3 agonist: -5; TRPML1 blocker: -11; D3 antag: -72*

What do the screens show for `Cc1ccc2c(n1)Oc1ccc(C(C)C(=O)OCC(=O)N(C)C)cc1C2` (configuration not stated)?
DRD3 agonist: 7

What do the screens show for `CC(=O)NS(=O)(=O)c1ccc(NC(=O)c2ccc(Cl)cc2[N+](=O)[O-])cc1`?
TRPML1 ag: 0; DRD3 agonist: 4; TRPML1 blocker: 18; D3 antag: 14
